“And” between values parts separate entries of the source, which are not always exact repeats. Equal entries are not always repeated. Hit rate of the full screen: of about 5,500 compounds, about 2,000 (36%) were called active. Inconclusive results (about 18%) are left out. Cut-off read from the data, not from the text of the source: active = normalized growth mostly below about 0.91 (no sharp cut-off); inconclusive = no clear call, values can overlap the other calls; inactive = mostly above about 0.92. This is one part of the list.
Assay: chemical genetic growth profiling, strain panel (AID 1159580);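 note: tested at 20 µM; growth read once vehicle control cultures reached saturation at 30 °C; 1 = growth at the plate median or of vehicle wells; lower values mean less growth of the strain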
Conditions: growth OD

Measured: normalized growth

CC(C)Cn1c(=O)n(C)c(=O)c2[nH]cnc21
inactive: S. cerevisiae deletion strains, locus YJR075W, strain HOC1, hits give low values 0.999 | S. cerevisiae deletion strains, locus YKL009W, strain mrt4, hits give low values 0.969 | S. cerevisiae deletion strains, locus YKL068W, hits give low values 0.991 | S. cerevisiae deletion strains, locus YKL085W, strain MDH1 (second series), hits give low values 0.983 | S. cerevisiae deletion strains, locus YKL085W, strain MDH1, hits give low values 0.983 | S. cerevisiae deletion strains, locus YKL160W, strain elf1, hits give low values 0.986 and 0.992 | S. cerevisiae deletion strains, locus YKL190W, strain CNB1, hits give low values 1.01 | S. cerevisiae deletion strains, locus YKR001C, strain vps1, hits give low values 0.967 | S. cerevisiae deletion strains, locus YKR026C, strain gcn3, hits give low values 0.985 and 1.01 | S. cerevisiae deletion strains, locus YKR091W, strain srl3, hits give low values 0.988 and 1 | S. cerevisiae deletion strains, locus YLL001W, strain dnm1, hits give low values 0.994 and 1.01 | S. cerevisiae deletion strains, locus YLL026W, hits give low values 0.999 and 1.01 | S. cerevisiae deletion strains, locus YLL041C, strain sdh2, hits give low values 0.997 and 1 | S. cerevisiae deletion strains, locus YLR027C, strain aat2, hits give low values 1 and 1.01 | S. cerevisiae deletion strains, locus YLR039C, strain RIC1, hits give low values 0.953 | S. cerevisiae deletion strains, locus YLR058C, strain SHM2, hits give low values 0.991 | S. cerevisiae deletion strains, locus YLR102C, strain apc9, hits give low values 0.99 | S. cerevisiae deletion strains, locus YLR113W, strain HOG1, hits give low values 1.01 and 0.985 | S. cerevisiae deletion strains, locus YLR221C, strain rsa3, hits give low values 1 and 1.04 | S. cerevisiae deletion strains, locus YLR258W, strain gsy2, hits give low values 0.988 and 1.02 | S. cerevisiae deletion strains, locus YLR262C, strain YPT6 (second series), hits give low values 1.01 and 0.998 | S. cerevisiae deletion strains, locus YLR262C, strain YPT6, hits give low values 0.966 | S. cerevisiae deletion strains, locus YLR268W, strain sec22, hits give low values 0.978 | S. cerevisiae deletion strains, locus YLR320W, strain mms22, hits give low values 1 and 1.04 | S. cerevisiae deletion strains, locus YLR330W, strain CHS5, hits give low values 0.991 | S. cerevisiae deletion strains, locus YLR342W, strain FKS1 (second series), hits give low values 0.953 | S. cerevisiae deletion strains, locus YLR342W, strain FKS1, hits give low values 1 and 1.01 | S. cerevisiae deletion strains, locus YLR357W, strain rsc2, hits give low values 1.03 and 1 | S. cerevisiae deletion strains, locus YLR370C, strain arc18, hits give low values 1 and 1.03 | S. cerevisiae deletion strains, locus YLR371W, strain rom2, hits give low values 0.982 | S. cerevisiae deletion strains, locus YLR384C, strain iki3, hits give low values 0.985 and 1.01 | S. cerevisiae deletion strains, locus YLR418C, strain cdc73, hits give low values 1.02 | S. cerevisiae deletion strains, locus YML016C, strain PPZ1, hits give low values 0.988 | S. cerevisiae deletion strains, locus YML032C, strain rad52, hits give low values 0.973 | S. cerevisiae deletion strains, locus YML120C, strain ndi1, hits give low values 1.01 and 0.981 | S. cerevisiae deletion strains, locus YML124C, strain tub3, hits give low values 0.981 | S. cerevisiae deletion strains, locus YMR058W, strain fet3, hits give low values 1.01 and 1.03 | S. cerevisiae deletion strains, locus YMR078C, strain ctf18, hits give low values 0.98 | S. cerevisiae deletion strains, locus YMR125W, strain sto1, hits give low values 0.998 and 0.978 | S. cerevisiae deletion strains, locus YMR129W, hits give low values 0.994 and 1 | S. cerevisiae deletion strains, locus YMR205C, strain PFK2, hits give low values 0.991 and 0.986 | S. cerevisiae deletion strains, locus YMR223W, strain ubp8, hits give low values 0.973 | S. cerevisiae deletion strains, locus YMR231W, strain pep5, hits give low values 1 and 1.01 | S. cerevisiae deletion strains, locus YMR263W, strain SAP30, hits give low values 1.01 | S. cerevisiae deletion strains, locus YMR307W, strain GAS1, hits give low values 0.924 | S. cerevisiae deletion strains, locus YNL067W, strain RPL9B, hits give low values 0.999 | S. cerevisiae deletion strains, locus YNL071W, strain lat1, hits give low values 1.02 and 1 | S. cerevisiae deletion strains, locus YNL128W, strain TEP1, hits give low values 1.01 | S. cerevisiae deletion strains, locus YNL153C, strain GIM3, hits give low values 1.02 | S. cerevisiae deletion strains, locus YNL175C, strain NOP13, hits give low values 0.999 | S. cerevisiae deletion strains, locus YNL183C, strain NPR1, hits give low values 0.928 and 0.909 | S. cerevisiae deletion strains, locus YNL197C, strain WHI3, hits give low values 0.986 | S. cerevisiae deletion strains, locus YNL209W, strain ssb2, hits give low values 1.02 and 0.995 | S. cerevisiae deletion strains, locus YNL224C, strain SQS1, hits give low values 0.998 | S. cerevisiae deletion strains, locus YNL233W, strain BNI4, hits give low values 0.998 | S. cerevisiae deletion strains, locus YNL248C, strain rpa49, hits give low values 0.996 and 1.06 | S. cerevisiae deletion strains, locus YNL250W, strain rad50, hits give low values 0.98 | S. cerevisiae deletion strains, locus YNL271C, strain bni1, hits give low values 0.999 | S. cerevisiae deletion strains, locus YNL298W, strain CLA4, hits give low values 0.983 | S. cerevisiae deletion strains, locus YNL307C, strain MCK1, hits give low values 0.976 | S. cerevisiae deletion strains, locus YNL322C, strain KRE1 (second series), hits give low values 0.996 and 0.988 | S. cerevisiae deletion strains, locus YNL322C, strain KRE1, hits give low values 0.993 and 0.979 | S. cerevisiae deletion strains, locus YNR049C, strain mso1, hits give low values 0.992 and 1.01 | S. cerevisiae deletion strains, locus YNR052C, strain pop2, hits give low values 0.989 | S. cerevisiae deletion strains, locus YOL006C, strain TOP1, hits give low values 0.998 | S. cerevisiae deletion strains, locus YOL012C, strain htz1 2.1 | S. cerevisiae deletion strains, locus YOL147C, strain pex11, hits give low values 0.985 | S. cerevisiae deletion strains, locus YOR001W, strain rrp6, hits give low values 1.01 and 1.05 | S. cerevisiae deletion strains, locus YOR061W, strain CKA2, hits give low values 0.993 | S. cerevisiae deletion strains, locus YOR069W, strain VPS5, hits give low values 0.987 | S. cerevisiae deletion strains, locus YOR070C, strain gyp1, hits give low values 1 and 1.01 | S. cerevisiae deletion strains, locus YOR080W, strain dia2, hits give low values 1.01 | S. cerevisiae deletion strains, locus YOR083W, strain WHI5 (second series), hits give low values 0.998 | S. cerevisiae deletion strains, locus YOR083W, strain WHI5, hits give low values 0.958 and 0.992 | S. cerevisiae deletion strains, locus YOR106W, strain vam3, hits give low values 1 and 0.973 | S. cerevisiae deletion strains, locus YOR136W, strain idh2, hits give low values 0.981 | S. cerevisiae deletion strains, locus YOR144C, strain elg1, hits give low values 0.987 | S. cerevisiae deletion strains, locus YOR184W, strain ser1, hits give low values 0.96 | S. cerevisiae deletion strains, locus YOR231W, strain MKK1, hits give low values 1.01 and 0.96 | S. cerevisiae deletion strains, locus YOR265W, strain rbl2, hits give low values 1 | S. cerevisiae deletion strains, locus YOR270C, strain vph1, hits give low values 0.997 and 1.08 | S. cerevisiae deletion strains, locus YOR290C, strain snf2, hits give low values 0.994 and 0.97 | S. cerevisiae deletion strains, locus YOR316C, strain cot1, hits give low values 0.993 | S. cerevisiae deletion strains, locus YPL051W, strain arl3, hits give low values 0.997 and 1.02 | S. cerevisiae deletion strains, locus YPL055C, strain LGE1, hits give low values 1.03 | S. cerevisiae deletion strains, locus YPL078C, strain atp4, hits give low values 1 and 0.993 | S. cerevisiae deletion strains, locus YPL106C, strain sse1, hits give low values 0.998 and 1.02 | S. cerevisiae deletion strains, locus YPL240C, strain hsp82, hits give low values 1 and 1.01 | S. cerevisiae deletion strains, locus YPL241C, strain CIN2, hits give low values 0.992 | S. cerevisiae deletion strains, locus YPL256C, strain CLN2, hits give low values 0.993 and 0.947 | S. cerevisiae deletion strains, locus YPR119W, strain clb2, hits give low values 0.993 | S. cerevisiae deletion strains, locus YPR141C, strain kar3, hits give low values 0.975 | S. cerevisiae deletion strains, locus YPR163C, strain tif3, hits give low values 0.998 | S. cerevisiae deletion strains, locus YPR167C, strain met16, hits give low values 0.988 | S. cerevisiae deletion strains, strain wtn01, hits give low values 0.988 | S. cerevisiae strains, strain wild type, hits give low values 0.995
